Assay results as given in PubChem BioAssay (EPA / NIEHS).
Where “and” joins values, the source holds several entries; their conditions need not be identical. Equal values may be shown once. Inconclusive results are not listed. Some compounds were tested as several samples or in several runs, with calls that do not always agree. Calls of active or inactive are those of the source. How the source made its calls: active means hit-call score of the fitted dose curve at least 0.9, where 1 is the maximum; inconclusive means response in the unintended direction; inactive means score below 0.9.

What was measured:
[1] = target: Beta-2 adrenergic receptor (Homo sapiens) (UniProt P07550); test: NVS_GPCR_hAdrb2: NovaScreen (NVS) G Protein-Coupled Receptor Assay for human Adrenergic, Beta 2 Receptor (Adrb2) (AID 2283261)
Procedure, shortened: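 Compounds screened in duplicate at 25 uM, then actives in concentration series. Human beta-2 receptor from CHO material, cell-free; radioligand displacement after 1 h measured by filtration and scintillation against DMSO baseline.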

[2] = target: human Dopamine Receptor D2 (DRD2), DRD2 (gene 1813) (UniProt P14416); test: NVS_GPCR_hDRD2s: NovaScreen (NVS) G Protein-Coupled Receptor Assay for human Dopamine Receptor D2 (DRD2) (AID 2283266)
human Dopamine Receptor D2 (DRD2), DRD2 (gene 1813), sequence (P14416 whole entry, looked up): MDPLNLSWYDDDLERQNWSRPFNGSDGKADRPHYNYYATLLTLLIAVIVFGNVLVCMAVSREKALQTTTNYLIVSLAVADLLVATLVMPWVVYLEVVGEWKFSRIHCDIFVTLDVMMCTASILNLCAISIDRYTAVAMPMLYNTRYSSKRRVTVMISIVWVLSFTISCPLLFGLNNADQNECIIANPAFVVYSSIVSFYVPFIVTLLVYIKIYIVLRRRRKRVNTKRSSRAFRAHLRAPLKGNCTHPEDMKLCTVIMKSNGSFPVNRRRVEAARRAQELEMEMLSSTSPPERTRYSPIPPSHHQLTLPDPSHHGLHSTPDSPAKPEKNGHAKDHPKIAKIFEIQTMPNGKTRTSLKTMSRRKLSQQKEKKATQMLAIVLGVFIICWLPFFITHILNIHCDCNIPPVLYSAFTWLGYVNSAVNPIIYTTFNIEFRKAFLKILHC
Procedure, shortened: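 Test compound (25 uM, duplicate in the primary screen; concentration series at follow-up) competed with radioligand for human DRD2 in CHO-derived membrane protein. Filter-based scintillation counting was done 1.5 hours after dosing, with loss of signal analysed against DMSO.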

[3] = target: D(1A) dopamine receptor (Homo sapiens) (UniProt P21728); test: NVS_GPCR_hDRD1: NovaScreen (NVS) G Protein-Coupled Receptor Assay for human Dopamine Receptor D1 (DRD1) (AID 2283269)
D(1A) dopamine receptor (Homo sapiens), sequence (P21728 whole entry, looked up): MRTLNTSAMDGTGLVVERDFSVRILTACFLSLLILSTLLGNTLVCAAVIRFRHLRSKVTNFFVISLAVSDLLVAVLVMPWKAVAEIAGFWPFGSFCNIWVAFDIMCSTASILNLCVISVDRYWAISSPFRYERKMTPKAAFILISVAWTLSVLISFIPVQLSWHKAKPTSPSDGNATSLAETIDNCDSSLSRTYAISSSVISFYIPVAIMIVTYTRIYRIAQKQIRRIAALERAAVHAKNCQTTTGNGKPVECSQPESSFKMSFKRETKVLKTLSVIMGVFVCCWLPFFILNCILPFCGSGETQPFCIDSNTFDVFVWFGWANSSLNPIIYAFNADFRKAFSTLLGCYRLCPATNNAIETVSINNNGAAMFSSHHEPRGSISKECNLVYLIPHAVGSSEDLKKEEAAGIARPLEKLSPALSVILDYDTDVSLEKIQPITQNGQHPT
Procedure, shortened: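 Radioligand displacement binding on membranes/protein extracted from HEK293 expressing human D1, cell-free; read 1 h after dosing by filter-based scintillation counting. Primary screen in duplicate at 25 uM, actives followed up in concentration series; signal loss versus DMSO baseline.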

[4] = target: human Leukotriene B4 Receptor 1 (LTB4-BLT1), LTB4R (gene 1241) (UniProt Q15722); test: NVS_GPCR_hLTB4_BLT1: NovaScreen (NVS) G Protein-Coupled Receptor Assay for human Leukotriene B4 Receptor 1 (LTB4-BLT1) (AID 2283271)
Procedure, shortened: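 Cell-free human neutrophil receptor preparation, 1 h exposure, radioligand binding read by filter scintillation counting. Single 25 uM duplicate screen, then concentration series topping at 50 uM; binding loss scored against DMSO baseline.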

[5] = target: Muscarinic acetylcholine receptor M2 (Homo sapiens) (UniProt P08172); test: NVS_GPCR_hM2: NovaScreen (NVS) G Protein-Coupled Receptor Assay for human Muscarinic, M2 Receptor (AID 2283273)
Muscarinic acetylcholine receptor M2 (Homo sapiens), sequence (P08172 whole entry, looked up): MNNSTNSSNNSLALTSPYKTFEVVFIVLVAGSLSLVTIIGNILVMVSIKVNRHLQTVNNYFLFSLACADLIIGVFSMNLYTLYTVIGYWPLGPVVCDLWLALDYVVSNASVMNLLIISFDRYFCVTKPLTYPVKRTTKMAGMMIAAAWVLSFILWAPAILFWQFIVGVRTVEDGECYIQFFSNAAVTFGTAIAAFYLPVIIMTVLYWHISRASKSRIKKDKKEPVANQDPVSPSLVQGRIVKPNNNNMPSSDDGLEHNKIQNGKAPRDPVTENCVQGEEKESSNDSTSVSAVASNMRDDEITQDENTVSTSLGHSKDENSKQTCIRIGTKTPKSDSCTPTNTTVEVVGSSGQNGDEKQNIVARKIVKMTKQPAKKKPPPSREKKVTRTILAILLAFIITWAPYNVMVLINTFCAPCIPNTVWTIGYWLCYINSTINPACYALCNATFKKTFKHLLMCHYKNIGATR
Procedure, shortened: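 Filter-based radiodetection read bound radioligand 1 h after dosing CHO-derived membrane protein. Single-concentration duplicates (25 uM) first, then concentration-response for actives; signal loss versus DMSO scored.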

[6] = target: human Muscarinic, M4 Receptor, CHRM4 (gene 1132) (UniProt P08173); test: NVS_GPCR_hM4: NovaScreen (NVS) G Protein-Coupled Receptor Assay for human Muscarinic, M4 Receptor (AID 2283274)
human Muscarinic, M4 Receptor, CHRM4 (gene 1132), sequence (P08173 whole entry, looked up): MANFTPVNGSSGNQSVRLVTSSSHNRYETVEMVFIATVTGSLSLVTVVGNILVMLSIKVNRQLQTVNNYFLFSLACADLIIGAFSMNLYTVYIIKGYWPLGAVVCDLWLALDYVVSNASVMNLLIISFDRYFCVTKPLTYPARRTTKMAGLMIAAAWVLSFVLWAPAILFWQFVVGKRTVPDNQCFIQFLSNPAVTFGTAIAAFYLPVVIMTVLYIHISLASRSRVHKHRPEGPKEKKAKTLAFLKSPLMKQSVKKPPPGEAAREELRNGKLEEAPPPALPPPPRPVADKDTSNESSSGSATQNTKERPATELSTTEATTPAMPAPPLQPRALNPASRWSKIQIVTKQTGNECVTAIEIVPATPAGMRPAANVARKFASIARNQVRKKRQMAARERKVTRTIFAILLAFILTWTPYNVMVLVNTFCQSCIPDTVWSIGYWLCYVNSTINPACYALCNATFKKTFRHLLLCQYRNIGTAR
Procedure, shortened: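 Filter-based scintillation counting of radioligand bound to CHO-expressed human M4 preparations after 1 h; loss of signal fitted versus DMSO. Initial duplicate testing at 25 uM, concentration-response follow-up for actives.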

[7] = target: Muscarinic acetylcholine receptor M5 (Homo sapiens) (UniProt P08912); test: NVS_GPCR_hM5: NovaScreen (NVS) G Protein-Coupled Receptor Assay for human Muscarinic, M5 Receptor (AID 2283275)
Muscarinic acetylcholine receptor M5 (Homo sapiens), sequence (P08912 whole entry, looked up): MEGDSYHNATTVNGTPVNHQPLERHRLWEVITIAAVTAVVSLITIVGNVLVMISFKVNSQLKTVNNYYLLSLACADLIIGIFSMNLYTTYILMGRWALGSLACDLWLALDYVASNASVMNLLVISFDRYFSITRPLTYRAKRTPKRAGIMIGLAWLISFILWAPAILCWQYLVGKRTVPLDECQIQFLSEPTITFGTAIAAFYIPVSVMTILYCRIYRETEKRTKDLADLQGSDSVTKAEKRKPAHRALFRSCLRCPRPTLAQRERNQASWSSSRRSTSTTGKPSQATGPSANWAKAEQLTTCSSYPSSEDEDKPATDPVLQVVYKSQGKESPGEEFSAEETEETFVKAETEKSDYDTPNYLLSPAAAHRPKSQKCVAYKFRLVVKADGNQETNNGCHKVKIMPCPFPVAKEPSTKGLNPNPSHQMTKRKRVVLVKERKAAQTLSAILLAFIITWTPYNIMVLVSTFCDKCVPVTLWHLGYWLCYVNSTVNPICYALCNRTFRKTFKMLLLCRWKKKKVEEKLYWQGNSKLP
Procedure, shortened: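 Chemicals passing a primary duplicate screen at 25 uM were run as singleton concentration series, maximum 50 uM. Displacement of a specific radioligand from CHO-extracted receptor was read by filter scintillation after 1 h, relative to DMSO.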

[8] = target: human Neuropeptide Receptor Y1 (NPY1), NPY1R (gene 4886) (UniProt P25929); test: NVS_GPCR_hNPY1: NovaScreen (NVS) G Protein-Coupled Receptor Assay for human Neuropeptide Receptor Y1 (NPY1) (AID 2283276)
Procedure, shortened: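 Displacement of specific radioligand from NPY1 receptor of SK-N-MC origin, read by filtration and scintillation after 1 h. Compounds first tested at 25 uM in duplicate, then actives in concentration series; signal loss relative to DMSO.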

[9] = target: human Neurokinin, NK2 Receptor, TACR2 (gene 6865) (UniProt P21452); test: NVS_GPCR_hNK2: NovaScreen (NVS) G Protein-Coupled Receptor Assay for human Neurokinin, NK2 Receptor (AID 2283278);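 further: actives reduce bound radioligand signal relative to DMSO baseline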
human Neurokinin, NK2 Receptor, TACR2 (gene 6865), sequence (P21452 whole entry, looked up): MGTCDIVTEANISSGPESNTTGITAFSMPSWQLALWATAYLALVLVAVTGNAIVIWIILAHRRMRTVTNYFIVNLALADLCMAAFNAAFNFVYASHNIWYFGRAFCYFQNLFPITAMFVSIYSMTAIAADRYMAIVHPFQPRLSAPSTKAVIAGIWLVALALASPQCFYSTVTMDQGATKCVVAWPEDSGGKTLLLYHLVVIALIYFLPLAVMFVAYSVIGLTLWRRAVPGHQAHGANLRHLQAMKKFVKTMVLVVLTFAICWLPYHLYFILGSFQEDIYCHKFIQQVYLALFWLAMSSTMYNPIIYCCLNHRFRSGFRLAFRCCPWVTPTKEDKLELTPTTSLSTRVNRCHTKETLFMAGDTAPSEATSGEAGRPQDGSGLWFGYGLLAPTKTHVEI
Procedure, shortened: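 Radioligand binding on membranes from CHO cells expressing receptor, filter-based scintillation read 4 h after dosing. Initial duplicate screen at 25 uM, actives in concentration series; loss of signal versus DMSO.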

[10] = target: human Opioid Receptor Delta 1 (Opiate D1), OPRD1 (gene 4985) (UniProt P41143); test: NVS_GPCR_hOpiate_D1: NovaScreen (NVS) G Protein-Coupled Receptor Assay for human Opioid Receptor Delta 1 (Opiate D1) (AID 2283280)
human Opioid Receptor Delta 1 (Opiate D1), OPRD1 (gene 4985), sequence (P41143 whole entry, looked up): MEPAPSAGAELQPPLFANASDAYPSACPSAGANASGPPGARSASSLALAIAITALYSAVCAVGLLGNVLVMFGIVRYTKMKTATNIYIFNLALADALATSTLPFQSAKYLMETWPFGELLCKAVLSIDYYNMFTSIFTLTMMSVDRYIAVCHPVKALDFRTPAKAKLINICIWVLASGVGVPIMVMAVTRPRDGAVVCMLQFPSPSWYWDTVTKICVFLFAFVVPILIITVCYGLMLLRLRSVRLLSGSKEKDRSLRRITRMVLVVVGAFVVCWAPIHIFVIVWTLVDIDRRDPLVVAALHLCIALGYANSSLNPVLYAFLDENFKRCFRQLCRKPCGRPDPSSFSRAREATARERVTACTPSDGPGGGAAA
Procedure, shortened: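 Membrane preparations from CHO cells bearing the human receptor were incubated 1 h with test chemical, and bound radioligand was counted after filtration. Actives from 25 uM duplicate screening were retested in concentration-response.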

[11] = target: human Orphanin, Opioid Related Nociceptin Receptor 1 (ORL1), OPRL1 (gene 4987) (UniProt P41146); test: NVS_GPCR_hORL1: NovaScreen (NVS) G Protein-Coupled Receptor Assay for human Orphanin, Opioid Related Nociceptin Receptor 1 (ORL1) (AID 2283283)
human Orphanin, Opioid Related Nociceptin Receptor 1 (ORL1), OPRL1 (gene 4987), sequence (P41146 whole entry, looked up): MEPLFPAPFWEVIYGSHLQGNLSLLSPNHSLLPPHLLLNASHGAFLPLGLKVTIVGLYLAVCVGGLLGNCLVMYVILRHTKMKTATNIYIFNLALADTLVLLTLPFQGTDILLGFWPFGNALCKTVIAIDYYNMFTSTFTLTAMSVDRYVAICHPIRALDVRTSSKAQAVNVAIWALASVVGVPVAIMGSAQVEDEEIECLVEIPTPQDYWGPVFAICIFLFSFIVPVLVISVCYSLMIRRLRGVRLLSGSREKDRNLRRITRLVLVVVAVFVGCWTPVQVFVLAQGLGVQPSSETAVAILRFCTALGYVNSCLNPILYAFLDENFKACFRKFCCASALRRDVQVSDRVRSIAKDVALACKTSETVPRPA
Procedure, shortened: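 Cell-free binding using HEK293-derived receptor protein: radioligand displacement measured by filter scintillation 1 hour after dosing. Primary testing at 25 uM in duplicate, followed by singleton concentration series up to 50 uM; DMSO served as negative control.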

[12] = target: rat Serotonin, 5-Hydroxytryptamine Receptor 1 (5HT1), Non-Selective Binding, Htr1a (gene 24473) (UniProt P19327); test: NVS_GPCR_r5HT1_NonSelective: NovaScreen (NVS) G Protein-Coupled Receptor Assay for rat Serotonin, 5-Hydroxytryptamine Receptor 1 (5HT1), Non-Selective Binding (AID 2283286)
Procedure, shortened: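 Binding of a radioligand to rat cortex membranes is read by filtration and scintillation counting after 1 h. Compounds were screened at 25 uM in duplicate. Actives were then titrated to a top of 50 uM. DMSO is the baseline.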

[13] = system: rabbit Platelet Activating Factor Receptor (PAF), gene 100354046; test: NVS_GPCR_rabPAF: NovaScreen (NVS) G Protein-Coupled Receptor Assay for rabbit Platelet Activating Factor Receptor (PAF) (AID 2283287)
Procedure, shortened: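 Rabbit platelet membrane preparation; radioligand displacement read by filter-based scintillation counting 1 h after dosing, loss of signal versus DMSO. Primary screen in duplicate at 25 uM, actives followed up in concentration series.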

[14] = target: rat Adrenergic, Alpha 1, Non-selective Receptor (Adra1), Adra1a (gene 29412) (UniProt P43140); test: NVS_GPCR_rAdra1_NonSelective: NovaScreen (NVS) G Protein-Coupled Receptor Assay for rat Adrenergic, Alpha 1, Non-selective Receptor (Adra1) (AID 2283289)
Procedure, shortened: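 Chemicals first screened in duplicate at 25 uM, then actives tested in concentration series up to 50 uM. Binding measured as displacement of radioligand from rat forebrain membrane receptors, 1 h, filtration with scintillation readout; DMSO baseline.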

[15] = target: human Opioid Receptor Mu (Opiate Mu), OPRM1 (gene 4988) (UniProt P35372); test: NVS_GPCR_hOpiate_mu: NovaScreen (NVS) G Protein-Coupled Receptor Assay for human Opioid Receptor Mu (Opiate Mu) (AID 2283290);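 further: hits lower bound tracer signal versus DMSO meaning displacement of the ligand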
human Opioid Receptor Mu (Opiate Mu), OPRM1 (gene 4988), sequence (P35372 whole entry, looked up): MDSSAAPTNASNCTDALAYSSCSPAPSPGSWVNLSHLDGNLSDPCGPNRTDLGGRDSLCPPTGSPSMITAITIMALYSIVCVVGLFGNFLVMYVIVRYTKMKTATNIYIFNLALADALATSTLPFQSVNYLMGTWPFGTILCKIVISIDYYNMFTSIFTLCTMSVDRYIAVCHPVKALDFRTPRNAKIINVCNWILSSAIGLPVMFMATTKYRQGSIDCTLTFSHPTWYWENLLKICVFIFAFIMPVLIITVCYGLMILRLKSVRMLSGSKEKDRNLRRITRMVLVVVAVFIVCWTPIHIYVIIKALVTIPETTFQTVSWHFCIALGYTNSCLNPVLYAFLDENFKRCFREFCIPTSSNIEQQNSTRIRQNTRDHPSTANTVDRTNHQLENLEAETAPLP
Procedure, shortened: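 Radioligand displacement binding on membranes from CHO cells expressing the receptor, 2.5 h after dosing, filter-based scintillation counting; loss of signal vs DMSO baseline. Screened in duplicate at 25 uM, actives then run in concentration series.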

[16] = target: guinea pig Bradykinin Receptor B2 (BK2), BDKRB2 (gene 100135486) (UniProt O70526); test: NVS_GPCR_gBK2: NovaScreen (NVS) G Protein-Coupled Receptor Assay for guinea pig Bradykinin Receptor B2 (BK2) (AID 2283292)
guinea pig Bradykinin Receptor B2 (BK2), BDKRB2 (gene 100135486), sequence (O70526 whole entry, looked up): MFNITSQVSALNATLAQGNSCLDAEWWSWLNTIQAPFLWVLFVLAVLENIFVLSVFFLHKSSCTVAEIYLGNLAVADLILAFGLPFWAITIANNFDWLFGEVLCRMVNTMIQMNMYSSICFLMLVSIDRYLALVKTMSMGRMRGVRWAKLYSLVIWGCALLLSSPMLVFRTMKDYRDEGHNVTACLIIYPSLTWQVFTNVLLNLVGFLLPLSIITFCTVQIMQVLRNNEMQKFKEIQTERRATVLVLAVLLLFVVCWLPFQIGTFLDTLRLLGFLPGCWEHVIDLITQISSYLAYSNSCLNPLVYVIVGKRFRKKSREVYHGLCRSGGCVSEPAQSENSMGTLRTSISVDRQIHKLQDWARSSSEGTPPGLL
Procedure, shortened: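 Guinea pig ileum membrane preparation incubated 1 h with radioligand and test chemical; bound counts measured after filtration. Primary duplicate screening at 25 uM, then singleton concentration series with a 50 uM top dose; DMSO as baseline.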

[17] = target: guinea pig Serotonin, 5-Hydroxytryptamine Receptor 4 (5HT4), HTR4 (gene 100135548) (UniProt O70528); test: NVS_GPCR_g5HT4: NovaScreen (NVS) G Protein-Coupled Receptor Assay for guinea pig Serotonin, 5-Hydroxytryptamine Receptor 4 (5HT4) (AID 2283294)
Procedure, shortened: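 Compounds first screened in duplicate at 25 uM, actives followed up in concentration series. Binding measured as displacement of specific radioligand from guinea pig striatal membranes, 1 h, filter-based scintillation read-out versus DMSO baseline.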

[18] = target: human Thromboxane A2 Receptor (TXA2), TBXA2R (gene 6915) (UniProt P21731); test: NVS_GPCR_hTXA2: NovaScreen (NVS) G Protein-Coupled Receptor Assay for human Thromboxane A2 Receptor (TXA2) (AID 2283282);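 further: actives reduce bound radioligand signal relative to DMSO baseline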
human Thromboxane A2 Receptor (TXA2), TBXA2R (gene 6915), sequence (P21731 whole entry, looked up): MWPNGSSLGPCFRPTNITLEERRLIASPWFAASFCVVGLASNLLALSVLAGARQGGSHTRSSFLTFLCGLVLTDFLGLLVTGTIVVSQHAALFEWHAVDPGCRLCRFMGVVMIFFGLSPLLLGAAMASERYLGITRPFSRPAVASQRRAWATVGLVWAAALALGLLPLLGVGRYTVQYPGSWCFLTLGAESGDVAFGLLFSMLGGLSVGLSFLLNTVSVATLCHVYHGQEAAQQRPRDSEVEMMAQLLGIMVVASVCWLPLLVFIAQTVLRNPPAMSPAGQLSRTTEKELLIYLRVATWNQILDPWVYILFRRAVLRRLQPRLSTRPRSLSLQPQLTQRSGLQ
Procedure, shortened: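 Screening ran at 25 uM in duplicate, with concentration series for confirmed actives. Each test measures radioligand binding to human platelet protein after 1 h, cell-free, using filter-based scintillation detection of signal loss relative to DMSO.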

[19] = target: human Dopamine Receptor D4.4 (DRD4.4), DRD4 (gene 1815) (UniProt P21917); test: NVS_GPCR_hDRD4.4: NovaScreen (NVS) G Protein-Coupled Receptor Assay for human Dopamine Receptor D4.4 (DRD4.4) (AID 2283264)
Procedure, shortened: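 Filter-binding assay with a tritiated or iodinated ligand, cell-free receptor prepared from CHO, 1 hour. Loss of bound radioactivity versus DMSO; single 25 uM duplicate screen, then concentration-response for actives.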

[20] = target: Neuropeptide Y receptor type 2 (Homo sapiens) (UniProt P49146); test: NVS_GPCR_hNPY2: NovaScreen (NVS) G Protein-Coupled Receptor Assay for human Neuropeptide Receptor Y2 (NPY2) (AID 2283277)
Procedure, shortened: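 Chemicals were first tested in duplicate at 25 uM, then actives in singleton concentration series to 50 uM. Tracer binding to SK-N-MC-derived protein measured cell-free after 1 h via filter scintillation; signal loss relative to DMSO.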

SMILES: O=C(c1ccc(OCCN2CCCCC2)cc1)c1c(-c2ccc(O)cc2)sc2cc(O)ccc12
- AC50 [1]: 11.8 µM (active)
- AC50 [2]: 1.07 µM (active)
- AC50 [3]: 0.948 µM (active)
- outcome [4]: inactive
- AC50 [5]: 2.92 µM (active)
- AC50 [6]: 4.93 µM (active)
- AC50 [7]: 3.7 µM (active)
- AC50 [8]: 7.83 µM (active)
- AC50 [9]: 3.58 µM (active)
- AC50 [10]: 5.28 µM (active)
- AC50 [11]: 0.982 µM (active)
- AC50 [12]: 18.5 µM (active)
- AC50 [13]: 12.1 µM (active)
- AC50 [14]: 1.49 µM (active)
- AC50 [15]: 711 nM (active)
- outcome [16]: inactive
- AC50 [17]: 4.36 µM (active)

SMILES: CC(C)(C)c1cc(CCC(=O)OCCSCCOC(=O)CCc2cc(C(C)(C)C)c(O)c(C(C)(C)C)c2)cc(C(C)(C)C)c1O
- outcome [18]: inactive

SMILES: CC/C=C\C#N
- outcome [18]: inactive

SMILES: C=C1CC[C@H]2O[C@]2(C)CC[C@@H]2[C@@H]1CC2(C)C
- outcome [3]: inactive

SMILES: Cc1cc(N)n(-c2ccccc2)n1
- AC50 [5]: 13.9 µM (active)

SMILES: CC/C(=C(\c1ccccc1)c1ccc(OCCN(C)C)cc1)c1ccccc1
- outcome [19]: inactive
- outcome [2]: inactive
- AC50 [5]: 19.3 µM (active)
- AC50 [6]: 10.1 µM (active)
- AC50 [7]: 7.13 µM (active)
- AC50 [20]: 11.9 µM (active)
- AC50 [9]: 6.84 µM (active)
- outcome [9]: inactive
- outcome [10]: inactive
- AC50 [11]: 9.83 µM (active)
- outcome [13]: inactive
- outcome [15]: inactive
- outcome [16]: inactive

SMILES: Cc1cccc(O)c1
- outcome [18]: inactive

SMILES: O=S1(=O)CC(Cl)(Cl)C(Cl)(Cl)C1
- AC50 [3]: 20.1 µM (active)
- outcome [9]: inactive
- outcome [18]: inactive

SMILES: O=C1OC2(c3ccc(O)cc3Oc3cc(O)ccc32)c2ccccc21
- outcome [9]: inactive

SMILES: CCOC(=O)C=Cc1ccccc1
- AC50 [5]: 38.6 µM (active)

SMILES: CC(=O)OCC=C(C)CCC=C(C)CCC=C(C)C
- outcome [3]: inactive

SMILES: CC(=O)c1cccnc1
- outcome [5]: inactive

SMILES: N#CCCCC(C#N)CCC#N (stereo not drawn)
- outcome [3]: inactive

SMILES: Cc1cc(O)c(C)c(C)c1O
- outcome [18]: inactive

SMILES: c1ccc2c(c1)-c1ccc3ccc4cccc5cc-2c1c3c45
- outcome [3]: inactive
- AC50 [15]: 3450 nM (active)

SMILES: C#C[C@]1(O)CC[C@H]2[C@@H]3CCc4cc(O)ccc4[C@H]3CC[C@@]21C
- AC50 [15]: 25 µM (active) and 6.05 µM (active)
- outcome [15]: inactive
- AC50 [17]: 2.64 µM (active)

SMILES: COc1ccccc1NC(=O)CC(C)=O
- outcome [18]: inactive

SMILES: CCCCOCCOCCO
- outcome [9]: inactive

SMILES: CCC(=O)OC/C=C(\C)CCC=C(C)C
- outcome [3]: inactive

SMILES: CC(C)(O)CCc1ccccc1
- outcome [3]: inactive
